Experimental data from PubChem BioAssay (NCATS).
Values without a mark were called inactive. How the calls were made is not given here.

System: HIV-1 nucleocapsid protein NCp7 (binding to TG oligonucleotide)
Experiment: HIV Nucleocapsid (AID 346);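 further: potency is for inhibitors that block NC binding and lower polarization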
Settings: HIV-1 NC / fluorescein-TGTGTGTG probe, fluorescence polarization
Method in brief: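 Fluorescence polarization readout: labelled TG4xF oligo (10 nM) with 100 nM nucleocapsid protein, high-salt (250mM NaCl) Hepes pH 7.5 buffer containing zinc and fresh reducing agents. Compounds added by pin tool; incubation 1 hr, room temperature.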
Potency means the concentration at half of the fitted maximal effect.

Structure (SMILES) | Potency [µM]
O=C(c1ccco1)N1CCC2(CC1)CCN(C(c1ccccc1)c1ccccc1)CC2 | > 20
CNc1ncnc2ccc(-c3ccccc3C)cc12 | > 20
CN(Cc1ccco1)c1ncnc2ccc(-c3ccoc3)cc12 | > 20
c1cncc(CNc2ncncc2-c2ccc3c(c2)OCO3)c1 | > 20
O=C(c1ccncc1)N1CCC2(CCN(Cc3nccs3)CC2)CC1 | > 20
CCNc1ncc2nc(C)c(=O)n(-c3ccc(OC)cc3)c2n1 | > 20
CN(C)c1ccc(-c2cncnc2NCc2cccs2)cc1 | > 20
Cc1cnc(CNc2cc(-c3ccccc3C)ncn2)cn1 | > 20
COc1ccc(C(=O)N2CCC3(CCN(Cc4cc(C(F)(F)F)cc(C(F)(F)F)c4)CC3)CC2)cc1 | > 20
Cn1cccc1C(=O)N1CCC2(CCCN(Cc3ccncc3)C2)CC1 | > 20
COc1ccccc1-c1nccc(Nc2ccc(F)cc2)n1 | > 20
CN(C)C(=O)c1ccc(-c2nc(NCc3cccnc3)c3ccccc3n2)cc1 | > 20
CN(Cc1ccco1)c1ncncc1-c1cccnc1 | > 20
Cn1cccc1C(=O)N1CCC2(CC1)CN(c1cccc(-c3ccccc3)c1)C2 | > 20
CC(C)CN1CCC2(CC1)CCN(C(=O)c1cnccn1)CC2 | > 20
COCCNc1cc(-c2ccccc2C(F)(F)F)ncn1 | > 20
Cc1nc2cnc(N(C)C)nc2n(C)c1=O | > 20
O=C(Nc1cccc(F)c1)N1CCCC2(CCN(C(=O)c3ccncc3)CC2)C1 | > 20
COc1ccc(-n2c(=O)c(-c3cccs3)nc3cnc(Nc4cccc(OC)c4)nc32)cc1 | > 20
COCCn1c(=O)c(-c2cccc(C#N)c2)nc2cnc(N3CCNCC3)nc21 | > 20
O=C(Oc1ccccc1)N1CCC2(CC1)CN(c1ccncc1)C2 | > 20
O=c1cnc2cnc(N3CCNCC3)nc2n1C1CC1 | > 20
COc1ccc2[nH]cc(CCNc3ncncc3-c3ccc(C(=O)N(C)C)cc3)c2c1 | > 20
O=C(c1ccncc1)N1CCC[C@@]2(CCN(Cc3cc(C(F)(F)F)cc(C(F)(F)F)c3)C2)C1 | > 20
N#Cc1cccc(-c2cncnc2NCCc2cnc[nH]2)c1 | > 20
